# Laboratory results: the supplement of paper PMC7726561
# Whole data set: some 1,100 sequences, median “thermal melting temperature (Tm) of peptide-HLA complex” near 58, cut for the lowest 2% near 42. Only a selection was taken, and the lowest values are over-represented in it overall.
# Biological target: HLA-A*02:01
# Assay: thermal melting temperature (Tm) of peptide-HLA complex; higher = more thermostable pHLA complex
# Conditions: C1R-A*02:01
# 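Further: lysates heated 10 min at 37–73 °C, complexes pulled down with pan-HLA I antibody, peptide signal by DIA-MS relative to 37 °C, Tm where half the complex is unfolded.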
row,Sequence,thermal melting temperature
1,LLSDVRFVL,54.8 °C
2,GLSTEGIYRV,60.9 °C
3,GLDPQGDRSFL,57 °C
4,AMSNLVPPVEL,53.7 °C
5,NIIPYITNV,51.4 °C
6,GLDPNKPPEL,61 °C
7,YLHDQNPDAAL,59 °C
8,VLLGEVNIRL,55.2 °C
9,FILPHISTA,55.7 °C
10,ALAPGVRAV,60.2 °C
11,FLLLPGPSAA,47 °C
12,ALLDGRLQV,60.7 °C
13,HLFETISQA,54.9 °C
14,FLMDFIHQV,62.2 °C
15,LLAEDDELHL,44.2 °C
16,ILEEKGLSQV,59.1 °C
17,ALFPGDVDRL,54.3 °C
18,ILLDNDHYA,50.4 °C
19,YLPEDFIRVG,46.8 °C

row,Sequence,thermal melting temperature
1,FLAELPGSLSL,49.3 °C
2,VTTDIQVKV,47.3 °C
3,ALLDRIVSV,64.2 °C
4,WLIEDGKVVTV,58.3 °C
5,SLMDPNKFLLL,55.1 °C
6,YLSPDLSKV,61.9 °C
7,KIFEMGPVFTL,52.7 °C
8,LLDPNVKSIFV,62.2 °C
9,VLLKARLVPA,59.7 °C
10,AMNISVPQV,58.1 °C
11,LLRDGIELV,57.8 °C
12,VLGRVNLV,45.9 °C
13,LADETLLKV,55.2 °C
14,FLDITNPKA,58.3 °C
15,HLAIKLEQV,59.5 °C
16,GLLENIPRV,64.8 °C
17,FLDITNPKAV,40.7 °C
18,ALAPAPPQV,62.1 °C
19,FLPQGFPDSV,45.8 °C

row,Sequence,thermal melting temperature
1,FLDPNNIPKA,61.3 °C
2,ILDAGGHNVTI,54.5 °C
3,SLLPEGPPAI,57.8 °C
4,TLLGNIHAV,59.5 °C
5,VLQGKLAEV,53.5 °C
6,KVIDYVPGI,58.8 °C
7,SMSADVPLV,61.3 °C
8,HLDEAIHVL,51.9 °C
9,FLMKNSDLYGA,58.4 °C
10,NLFNRYPAL,58.4 °C
11,SLLNPPETLNL,54.9 °C
12,LLQEVEHQL,57.8 °C
13,FLDHIIASV,61.4 °C
14,KIIEYSVYL,59.5 °C
15,ALLKIEGVYA,59.4 °C
16,RLGEAEGLMKV,56.4 °C
17,FILDFYEKV,41.8 °C
18,SIHDVTFQV,57.4 °C
